Assay in all cases: Euclidean distance of Cell Painting phenotypic profile (signed KS, 77 features) to DMSO centroid (dimensionless distance); 5 or 10 uM (library dependent); higher = stronger phenotypic change vs DMSO (phenoactivity)
Common to all, as to conditions: 48 h

One assay deals with 786-O. The gist of the method: (§1)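 Five cancer lines and a healthy fibroblast line received library compounds at 10 or 5 uM (library-dependent, 0.1% DMSO final) for 48 h. Stained cells were imaged confocally at 20X (9 fields/well). Harmony extracted 77 features, each scored as a signed Kolmogorov-Smirnov statistic against same-plate vehicle wells. Profiles were plate-position corrected, correlation-weighted and replicate-averaged at the top dose. Phenoactivity is the Euclidean distance from each profile to the median vehicle profile.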

A further assay relates to A549. The gist of the method: as §1
Another assay deals with DU145. Summed up: as §1
In the next assay the test system is FB. The gist of the method: as §1
The test system of another assay is HEPG2. The gist of the method: as §1
Another assay relates to OVCAR4. The gist of the method: as §1

Counter-ions that a name gives are not always drawn.

Take `C[C@]12CC[C@@H]3c4ccc(O)cc4C[C@@H](CCCCCCCCC[S+]([O-])CCCC(F)(F)C(F)(F)F)[C@H]3[C@@H]1CC[C@@H]2O` (stereo partly drawn) [Fulvestrant]: the Euclidean distance in the assay with 786-O is 1.83; with A549, 1.67; in the assay with DU145 it was 0.894; in the assay with FB it was 1.18; in the assay with HEPG2 it was 0.76; in the assay with OVCAR4, 1.56.

`C[C@]12CCC(=O)C=C1CC[C@@H]1[C@@H]2[C@@H](O)C[C@@]2(C)[C@H]1CC[C@]2(O)C(=O)CO` [Hydrocortisone]: the Euclidean distance in the assay with 786-O came out at 0.925; in the assay on A549 it was 1.63; in the assay on DU145, 2.09; in the assay on FB it was 1.56; with HEPG2 it was 0.62; in the assay on OVCAR4 it was 2.31.

As for `Oc1c(I)cc(I)c2cccnc12` [Diiodohydroxyquinoline], the Euclidean distance in the assay on 786-O was 1.24; in the assay on A549 it was 1.68; in the assay with DU145, 0.746; in the assay on FB, 1.01; in the assay with HEPG2 it was 0.677; with OVCAR4, 1.2.

In the case of `CCCCNc1ncc(-c2ccc(CN3CCOCC3)cn2)c(NC2CCC(O)CC2)n1` (stereo not drawn), the Euclidean distance in the assay with 786-O amounted to 0.709; with A549 it was 1.2; in the assay with DU145, 0.694; in the assay with FB, 1.26; in the assay on HEPG2, 0.659; with OVCAR4, 0.882.

For `CC(C)N(CCC(=O)c1ccc2ccccc2c1)Cc1ccccc1`, the Euclidean distance in the assay on 786-O is 1.68; in the assay on A549, 1.15; in the assay on DU145 it was 0.815; with FB, 1.33; in the assay with HEPG2 it was 0.594; in the assay with OVCAR4, 0.928.

`CSCC1CN(/N=C/c2ccc([N+](=O)[O-])o2)C(=O)O1` (stereo not drawn) [Nifuratel]: the Euclidean distance in the assay on 786-O turned out to be 0.806; in the assay on A549, 0.74; with DU145, 0.807; with FB it was 0.93; in the assay with HEPG2, 1.19; in the assay on OVCAR4, 1.09.

Consider `Nc1ncnc2n[nH]c(Nc3ccc(F)cc3)c12`, for which the Euclidean distance was found to be 0.861 with 786-O; 2.17 with A549; 1.25 in the assay with DU145; 1.67 in the assay on FB; 0.599 in the assay on HEPG2; 1.4 with OVCAR4.

For the molecule `NCc1ccc(S(N)(=O)=O)cc1` [Mafenide Acetate], the Euclidean distance turned out to be 0.874 in the assay with 786-O; 0.744 in the assay with A549; 1.24 with DU145; 1.07 in the assay with FB; 0.456 with HEPG2; 0.942 in the assay on OVCAR4.

On to `C=C1CC[C@H](O)C/C1=C/C=C1\CCC[C@]2(C)[C@@H]([C@H](C)CCCC(C)(C)O)CC[C@@H]12` [Calcifediol], for which the Euclidean distance with 786-O came out at 1.61; in the assay with A549, 0.811; in the assay on DU145 it was 0.927; in the assay on FB, 1.4; with HEPG2 it was 0.618; in the assay on OVCAR4 it was 2.24.

In the case of `NC(=O)c1ccc(N(C(N)=O)c2c(F)cccc2F)nc1-c1ccc(F)cc1F`, the Euclidean distance in the assay on 786-O amounted to 1.24; in the assay on A549, 1.16; with DU145 it was 1.41; in the assay with FB, 1.37; in the assay with HEPG2 it was 0.723; with OVCAR4, 1.18.

Take `CC[C@H]1OC(=O)[C@H](C)[C@@H](O[C@H]2C[C@@](C)(OC)[C@@H](O)[C@H](C)O2)[C@H](C)[C@@H](O[C@@H]2O[C@H](C)C[C@H](N(C)C)[C@H]2O)[C@](C)(O)C[C@@H](C)CN[C@H](C)[C@@H](O)[C@]1(C)O` [Azathramycin]: the Euclidean distance came out at 1.51 with 786-O; 0.559 in the assay on A549; 0.734 in the assay with DU145; 0.693 in the assay on FB; 1.08 in the assay on HEPG2; 0.873 with OVCAR4.

Regarding `CCN(CC)CCOC(=O)c1ccc(N)cc1` [Procaine], the Euclidean distance with 786-O stood at 0.916; with A549, 0.935; in the assay on DU145, 0.941; in the assay with FB, 1.08; in the assay on HEPG2 it was 1.37; in the assay on OVCAR4, 0.75.

In the case of `O=C(NCc1c(F)cc(F)cc1F)c1cn2c(c(O)c1=O)C(=O)N1[C@H]3CC[C@H](C3)O[C@@H]1C2` [Bictegravir], the Euclidean distance in the assay with 786-O stood at 1.77; in the assay on A549 it was 3.73; with DU145 it was 2.63; in the assay on FB, 2.16; in the assay on HEPG2 it was 1.04; in the assay on OVCAR4, 2.99.

As to `COc1cc(NS(C)(=O)=O)ccc1Nc1c2ccccc2nc2ccccc12` [Amsacrine hydrochloride], the Euclidean distance worked out at 3.5 with 786-O; 3.49 with A549; 4.13 in the assay on DU145; 3.04 with FB; 3.28 in the assay with HEPG2; 3.46 in the assay with OVCAR4.

In the case of `COc1cc(NC(C)CCCN)c2ncccc2c1` (stereo not drawn) [Primaquine Diphosphate], the Euclidean distance in the assay with 786-O amounted to 0.845; with A549 it was 2.02; in the assay with DU145, 1.16; in the assay with FB it was 2.24; in the assay with HEPG2, 2.3; in the assay on OVCAR4, 1.51.

For `Cc1cncc(CN2CCC(=C3c4ccc(Cl)cc4CCc4cccnc43)CC2)c1` [Rupatadine Fumarate], the Euclidean distance with 786-O was determined as 1.51; with A549 it was 1.15; in the assay on DU145 it was 1.34; in the assay with FB, 1.22; in the assay on HEPG2, 1.69; in the assay on OVCAR4, 1.27.

As for `CCc1cc2c(cc1CC)CC(NC[C@H](O)c1ccc(O)c3[nH]c(=O)ccc13)C2` [Indacaterol Maleate], the Euclidean distance in the assay with 786-O came out at 0.915; in the assay on A549, 0.63; in the assay on DU145 it was 1.14; in the assay with FB it was 1.67; in the assay on HEPG2 it was 0.818; with OVCAR4 it was 1.02.

Consider `C[C@@]12C[C@@]3(O)O[C@@H](O1)[C@]1(COC(=O)c4ccccc4)[C@H]3C[C@@]12O[C@@H]1O[C@H](CO)[C@@H](O)[C@H](O)[C@H]1O` [Paeoniflorin], for which the Euclidean distance in the assay on 786-O stood at 1.19; in the assay with A549, 0.375; in the assay on DU145, 0.983; with FB it was 0.985; in the assay with HEPG2, 0.474; in the assay with OVCAR4, 1.17.

Take `OCC(O)CN1CCN(c2ccccc2)CC1` (stereo not drawn) [Dropropizine]: the Euclidean distance in the assay with 786-O was 1.11; with A549 it was 1.8; in the assay on DU145, 1.39; with FB it was 1.1; with HEPG2, 0.735; in the assay with OVCAR4 it was 1.98.

For the molecule `c1coc(CNc2ncnc3[nH]cnc23)c1` [Kinetin], the Euclidean distance in the assay on 786-O is 1.36; in the assay with A549, 1.02; in the assay on DU145, 0.682; in the assay with FB, 1.33; with HEPG2, 0.627; with OVCAR4, 1.72.

Consider `C[N+]1(C)CCC(=C(c2ccccc2)c2ccccc2)CC1` [Diphemanil Methylsulfate], for which the Euclidean distance in the assay on 786-O was determined as 1.08; in the assay on A549 it was 0.915; with DU145, 1.02; with FB, 0.946; in the assay on HEPG2 it was 0.465; with OVCAR4, 1.83.

`CN1CCN(C2=Nc3ccccc3Oc3ccc(Cl)cc32)CC1` [Loxapine Succinate]: the Euclidean distance in the assay with 786-O came to 0.937; in the assay with A549, 0.901; in the assay with DU145 it was 1.33; with FB it was 0.885; in the assay with HEPG2, 0.582; in the assay on OVCAR4, 0.838.

`COc1cc(N2CCC(N)CC2)ccc1Nc1ncc(Cl)c(-c2c[nH]c3ccccc23)n1`: the Euclidean distance with 786-O worked out at 2.97; in the assay with A549, 3.34; with DU145, 2.4; with FB, 4.05; with HEPG2 it was 2.56; in the assay on OVCAR4 it was 2.07.

Values taken from the supplement of paper PMC10127200.
